# Only some compounds are listed: those with a hit (about 8% of all), similar ones and a draw of the others.
# HT1080NT lethal: kills 2HG-producing HT-1080-NT fibrosarcoma cells. HT-1080-NT fibrosarcoma viability, CellTiter-Glo ATP luminescence, 48 h. Potency, µM (highest dose often 46.1 µM), for the others: at the highest dose activity, negative = less viability, most hits filed as cytotoxic. actives 1.6% (n = 360,000). AID 686970;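 further: NT is the 2HG producing partner of a matched IDH1 knockdown line; 0% = DMSO-treated cells and -100% = media-only wells without cells; nearly all actives have a fitted effect of over 55% in size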
#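 Viability of the 2HG-overproducing fibrosarcoma line after 48 hours of compound exposure at 37 degrees C was determined by luminescence with CellTiter-Glo, and concentration-effect curves were then fitted and categorized.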
# KB-V1 cytotox: KB-V1 MDR subline cytotoxicity; KB-V1 MDR cells viability, CellTiter-Glo, 72 h; Potency, µM (series often up to 46.1 µM), most hits filed as cytotoxic; actives 3.4% (n = 400,000); AID 1347076; further: on the % scale 0 is the no-effect control and ±100 the full control effect; nearly all actives have a fitted effect of over 60% in size
#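 In this primary screen, KB-V1 cells overexpressing P-gp are incubated with library compounds (lowest to highest concentration) for 72 h at 37 degrees C before a luminescent ATP viability read.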
# KB-3-1 tox: KB-3-1 parental cell cytotoxicity; actives 1.4% (n = 400,000); KB-3-1 viability, CellTiter-Glo ATP luminescence, 72 h; AID 1347075; Potency, µM (doses to about 46.1 µM), most hits filed as cytotoxic; further: on the % scale 0 is the no-effect control and ±100 the full control effect; nearly all actives have a fitted effect of over 60% in size
#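 Cytotoxicity measured as CellTiter-Glo luminescence after 72 h at 37 C. Compound titrations were pinned onto drug-naive KB-3-1 parental adenocarcinoma cells grown in DMEM with 10% FBS, and normalized data fitted to concentration-response curves.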
# MCF10A rerep: induces DNA re-replication in MCF 10a normal breast cells; Potency, µM (titrated, usually from 46.1 µM), for the others: at the highest dose activity, positive = re-replication, hits mostly activators; actives 2.9% (n = 350,000); MCF 10A DNA re-replication, Hoechst nuclear intensity, 48 h; further: % of control where 0% means no effect; nearly all actives have a fitted effect of over 50% in size
# SW480 rerep: DNA re-replication induction in SW480 cells; SW480 DNA re-replication, Hoechst DNA content imaging, 48 h; Potency, µM (doses to about 46.1 µM), inactives show top-dose re-replication activation, most hits filed as activators; actives 1.8% (n = 340,000); AID 624297; further: % of control where 0% means no effect; nearly all actives have a fitted effect of over 55% in size
#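 First, 250 cells per well were seeded. Next, compound or vehicle (23 nL) was pinned in, plates sat 48 hr at 37 C. Finally Hoechst was added for 40 min before fluorescence scanning.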
# HT1080 IDH1KD tx: kills HT-1080 cells with IDH1 knockdown; HT-1080 IDH1 knockdown viability, ATP luminescence, 48 h; Potency, µM (doses to about 46.1 µM), inactives show at the highest dose activity, negative = toxicity, most hits filed as cytotoxic; actives 2% (n = 360,000);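 further: 0% = DMSO wells and -100% = cell-free medium wells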
#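 CellTiter-Glo luminescence after 48 h compound exposure at 37 degrees C of IDH1-knockdown HT-1080 cells in 5% FBS RPMI. %Activity scaled between DMSO wells and cell-free media wells, with curves fitted and assigned curve classes.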
# * hit, by the source's call; i = inactive; ? = inconclusive; · = not tested or not shown; ! = a repeat was not active; [ ] = remark or other dose. The call rests on the fitted dose curve; in most records, active means well fitted curve in the direction sought with a large enough effect; inconclusive means small, poorly fitted or top-dose-only effect, or another doubt; inactive means no such curve, though single readings can be large; an effect the other way counts as inactive or inconclusive. Potency means the concentration at half of the fitted maximal effect.
SMILES,HT1080NT lethal,KB-V1 cytotox,KB-3-1 tox,MCF10A rerep,SW480 rerep,HT1080 IDH1KD tx
CCCCOC(=O)c1sc2nc(C)cc(C)c2c1N,-19%,i,i,?,?,-23%
Cc1ccc(OCCNc2ccc(S(=O)(=O)N3CCCC3)cn2)cc1,-21%,?,i,58%,21µM*,-24%
O=C(O)c1ccccc1-c1c2cc(Br)c(=O)c(Br)c-2oc2c(Br)c(O)c(Br)cc12,·,·,·,-10%,-6%,·
Cc1cc(S(=O)(=O)NCc2cccnc2)ccc1-n1cnnn1,-3%,i,i,18µM*,?,0%
COc1cccc(NC(=O)CSC2=C(C#N)C(c3ccco3)C3=C(CCCC3=O)N2)c1 (stereo not drawn),9.2µM*,?,?,25µM*,13µM*,7.3µM*
CCOc1ccc(S(=O)(=O)N2CCN(C(=O)c3cc4c(s3)CCCC4)CC2)cc1,-3%,3.3µM*,12µM*,10%,8%,-1%
O=C(c1cc(-c2cccs2)nn1-c1ccccc1)N1CCN(S(=O)(=O)c2ccccc2)CC1,-3%,16µM*,i,14%,?,0%
O=[N+]([O-])c1ccc2c(c1N1CCCCC1)=NC1(CCCCC1)[N+]=2[O-],-9%,i,i,?,?,-5%
N#CC1=C(N)Oc2cc(N)ccc2C1C1CCCCC1 (stereo not drawn),21µM*,?,5.8µM*,8.2µM*,18µM*,8.2µM*
Cc1ccsc1C(=O)NCCC(c1ccccc1)c1ccccc1,-8%,i,i,?,7%,0%
Nc1nc(NCc2cccc(Cl)c2)c2[nH]cnc2n1,·,i,i,·,·,·
O=C(Nc1cccc(-c2nc3ccccc3o2)c1)c1cccc2c(Cl)cccc12,·,i,i,·,·,·
CCOc1ccc(S(=O)(=O)Nc2cccc(OC)c2)c2cccnc12,·,i,i,·,·,·
Cn1c(-c2cccc([N+](=O)[O-])c2)[n+](C)c2ccccc21,-1%,i,i,7%,2%,-25%
CCCCn1c(C2CC(=O)N(c3ccc(OCC)cc3)C2)nc2ccccc21 (stereo not drawn),·,i,i,·,·,·
Cc1cc(/C=C2\C(=N)N3N=CSC3=NC2=O)c(C)n1Cc1ccccc1,-1%,i,i,29µM*,-10%,0%
OC(c1ccccc1)(c1ccccc1)C1CCN(CCCOc2cccc(OC(F)(F)F)c2)CC1,18µM*,i,?,·,·,16µM*
COc1cccc(NC(=O)Cn2c(=O)n(CCc3ccccc3)c(=O)c3c4c(sc32)CN(C(C)=O)CC4)c1,·,i,i,·,·,·
Cn1c2ccccc2c(=O)c2cc(C#Cc3ccccn3)ccc21,15%,i,i,-21%,-4%,10%
Cc1ccc(OCC(=O)N(Cc2cccs2)C2CCS(=O)(=O)C2)cc1 (stereo not drawn),-9%,?,i,-25%,-2%,-7%
COc1ccc(CCNC(=O)Cn2c(-c3ccc(F)cc3)cc(C(C)=O)c2C)cc1OC,·,i,i,·,·,·
COCc1ccc(O)c2ncccc12,4.6µM*,12µM*,15µM*,7.3µM*,26%,5.8µM*
CC1CCCN(CCCOc2ccc(Br)cc2Cl)C1 (stereo not drawn),16µM*,?,i,?,?,21µM*
COc1ccc(-c2cn[nH]c2-c2ccc(O)cc2O)cc1OC,-11%,i,i,1%,3%,-1%
O=c1[nH]cnc2c1ncn2[C@H]1C[C@H](O)[C@@H](CO)O1,·,?,i,·,·,·
SMILES,HT1080NT lethal,KB-V1 cytotox,KB-3-1 tox,MCF10A rerep,SW480 rerep,HT1080 IDH1KD tx
Cn1c(Cc2ccccc2)nnc1SCC(=O)c1ccc(Br)s1,2%,13µM*,?,-1%,-4%,3%
Cc1c(Cc2ccc3c(c2)OCO3)sc(NC(=O)c2ccccc2)c1C(N)=O,?,?,?,13µM*,9%,?
COc1ccc(-c2cc(C(=O)N/N=C/c3cccnc3)c3cc(C)cc(C)c3n2)cc1,?,?,i,16µM*,?,?
O=C(/C=C/c1cccs1)Nc1nc(-c2ccccc2)cs1,?,15µM*,?,95%,14%,?
Cc1cccc(OCC(=O)Nc2ccc(C(=O)OCc3cc(=O)n4nc(C5CC5)sc4n3)cc2)c1,·,i,i,·,·,·
Cc1ccc(NC(=O)c2cc(-n3cnnc3)ccc2Cl)cc1,6%,i,i,28%,-2%,11%
Cc1cc(C(F)(F)F)c(C#N)c(SCC(=O)Nc2nc3cc(Br)ccc3s2)n1,-10%,?,i,13µM*,?,-7%
CCOC(=O)c1ccccc1NS(=O)(=O)c1ccc(C)cc1,-25%,?,26µM*,?,?,?
O=C(Nc1ccc2nc(-c3ccc(Br)o3)[nH]c2c1)c1cccs1,-1%,8.2µM*,?,19%,3%,?
COc1cccc(OC)c1C(=O)Nc1ccc(N2CCN(C(=O)c3cccs3)CC2)cc1,16%,i,i,-5%,-4%,0%
CC1Cc2ccccc2N1C(=O)c1ccc(N2CCCC2)c([N+](=O)[O-])c1 (stereo not drawn),-18%,i,i,?,?,-19%
CC(=O)c1ccc2c(c1)N(C)c1ccccc1S2,0%,23µM*,?,?,1%,-10%
Cc1ccc(-c2csc3nc(-c4ccncc4)[nH]c(=O)c23)cc1,-13%,i,?,18µM*,5.2µM*,-9%
O=C1CCc2cc(S(=O)(=O)Nc3ccc(F)c(Cl)c3)ccc2N1,·,i,i,·,·,·
Cc1cc(C)cc(C(=O)OCC(=O)Nc2cccc(S(=O)(=O)NC3=NCCCCC3)c2)c1,0%,16µM*,?,-17%,?,-8%
Clc1cccc(CNc2ccn3nc(-c4ccc(OCCN5CCOCC5)cc4)cc3n2)c1,16µM*,?,?,·,·,?
O=C(Nc1ccccc1Br)C1CCCN(S(=O)(=O)c2cccc3nsnc23)C1 (stereo not drawn),·,i,i,·,·,·
O=C(Nc1nc2ccccc2[nH]1)c1ccc(Cl)c(S(=O)(=O)N2CCCC2)c1,-19%,15µM*,?,?,?,-26%

# Bioassay records deposited in PubChem by National Center for Advancing Translational Sciences (NCATS).
